Bioassay records deposited in PubChem BioAssay by National Center for Advancing Translational Sciences (NCATS).
An excerpt weighted towards active compounds, which were near 3.6% of everything screened.
A549 tox: counter-screen for Nrf2 inhibitors: cytotoxicity in A549 cells. A549 ARE-Fluc cells, CellTiter-Fluor viability, 18-24 h. Potency, µM (highest dose often 46 µM), for the others: top-dose activity change, negative = cytotoxicity, actives largely listed as inhibitors. actives 0.16% (n = 390,000); further: on the % scale 0 is the no-effect control and ±100 the full control effect
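Cytotoxicity counterscreen: CellTiter-Fluor fluorescence was measured in A549 ARE_Fluc cells after 18-24 h of compound exposure in a concentration series. The subsequent BugLite luminescent read reports ARE-luciferase activity.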
Nrf2 activator: Nrf2 pathway activation; actives 0.31% (n = 410,000); AID 624171; Potency, µM (doses to about 46.1 µM), without a hit: at the highest dose activation, most hits filed as activators; AREc32 ARE-luciferase reporter (MCF7-derived line), luminescence, 24 h; further: % of control where 0% means no effect; nearly all actives have a fitted effect of over 65% in size
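Quantitative high-throughput format: AREc32 reporter cells, 1000 per well, received compound by pin transfer and were incubated 24 hr at 37 deg C, 5% CO2, before Steady-Glo luminescence detection.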
TGFb inhibitor: inhibitors of TGF-b signaling | HepG2 CAGA-GFP TGF-b/SMAD3 reporter, GFP fluorescence, 18 h; TGF-beta stimulated, 500 pg/mL final | AID 588855 | Potency, µM (highest dose often 46.1 µM), for inactives: at the top dose activity, negative = inhibition, hits mostly inhibitors | actives 1.2% (n = 410,000); further: on the % scale 0 is the no-effect control and ±100 the full control effect; nearly all actives have a fitted effect of over 65% in size
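TGF-beta reporter screen: HEPG2 CAGA-GFP, 1% FBS, 500 pg/mL TGF-beta final, 18 h; per-cell GFP summed per well; curves fitted and categorized by class.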
HepG2 tox: HepG2 cytotoxicity, counter-screen for TGF-b inhibitors | HepG2 CAGA-GFP viability, ATP luminescence, 18 h | Potency, µM (top dose mostly 46.1 µM), for the others: at the top dose activity change, negative = cytotoxicity, hits mostly cytotoxic | actives 0.76% (n = 410,000) | AID 588856
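CellTiter-Glo luminescence gave cytotoxicity after 18 hours at 37 degrees C. The cells were HepG2 CAGA-GFP in 1% FBS DMEM, stimulated with 500 pg/mL TGF-beta after compound addition. %Activity was normalised to no-cell wells (complete cell-killing) and DMSO (no toxicity), and curves were fitted and classified.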
Nrf2 block: Nrf2 pathway inhibition | A549 ARE-Fluc reporter, luciferase luminescence, 18-24 h | actives 2.1% (n = 360,000) | AID 504444 | Potency, µM (doses to about 46 µM), without a hit: at the highest dose activity change, negative = inhibition, hits mostly inhibitors; further: on the % scale 0 is the no-effect control and ±100 the full control effect; nearly all actives have a fitted effect of over 60% in size
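A549 ARE_Fluc cells, 5000/well, 5% FBS OPTI-MEM; compounds in dose-response, 18-24 h at 37 °C/5% CO2; CellTiter-Fluor viability read (Ex 405/Em 525), then BugLite luciferase luminescence = Nrf2 activity.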
An asterisk follows results filed as active; [ ] = another dose, or the depositor's remark. The call rests on the fitted dose curve; in most records, active means well fitted curve in the direction sought with a large enough effect; inconclusive means small, poorly fitted or top-dose-only effect, or another doubt; inactive means no such curve, though single readings can be large; an effect the other way counts as inactive or inconclusive. Potency means the concentration at half of the fitted maximal effect.

`CCCNC(=O)N(C)C[C@@H]1Oc2cc(C#C[C@H](C)O)ccc2S(=O)(=O)N([C@H](C)CO)C[C@H]1C` gave Nrf2 activator 0.1%, TGFb inhibitor -2.2% and HepG2 tox -10.8%.
Screening CCC1Oc2ccccc2N(CC(=O)NCc2cc(OC)ccc2OC)C1=O (centres undefined) returned A549 tox -2.2%, Nrf2 activator -0.2%, TGFb inhibitor -8.0% and HepG2 tox -2.2%.
CCCCNC(=O)CSc1nc(CCC)nc2ccccc12 was read as A549 tox -8.1%, Nrf2 activator 8.2%, TGFb inhibitor 0.0%, HepG2 tox -80.6% and Nrf2 block -29.3%.
`CCOc1cccc(C2C=C(c3ccc4c(c3)OCO4)NC(c3ccc(F)cc3)N2)c1O` (centres undefined) gave A549 tox 3.3%, TGFb inhibitor inconclusive, HepG2 tox -41.1% and Nrf2 block 5.5%.
`COc1ccc(-c2noc(N3CCN(c4cccc(Cl)c4)CC3)n2)cc1OC` gave A549 tox -5.2%, Nrf2 activator 0.2%, TGFb inhibitor -16.8%, HepG2 tox -10.2% and Nrf2 block 23.1µM*.
Screening CCOCc1nnc(NC(=O)c2cccs2)s1 returned A549 tox -8.1%, Nrf2 activator 7.2%, TGFb inhibitor -1.6%, HepG2 tox -16.7% and Nrf2 block 11.3%.
Screening Cc1ccc(C(=O)Nc2ccc(N3CCN(C(=O)c4cccs4)CC3)cc2)c(Cl)c1 returned A549 tox -12.4%, Nrf2 activator 0.1%, TGFb inhibitor inconclusive, HepG2 tox -19.3% and Nrf2 block 23.1µM*.
`CCn1nnnc1NCc1cccc(Cl)c1` gave A549 tox -4.6%, Nrf2 activator 0.4%, TGFb inhibitor inconclusive, HepG2 tox 13.8% and Nrf2 block 5.0%.
`Cc1csc2c(N3CCN(C(=O)NC(C)(C)C)CC3)ncnc12` gave A549 tox -15.5%, Nrf2 activator -0.5%, TGFb inhibitor inconclusive, HepG2 tox -20.7% and Nrf2 block 18.4µM*.
For Fc1cccc(Cl)c1Cc1noc(/C=C/c2ccccc2)n1 the results were A549 tox -0.4%, Nrf2 activator 15.8µM*, TGFb inhibitor -12.0%, HepG2 tox -38.7% and Nrf2 block inconclusive.
Screening CC(C)C[C@@H]1NC(=O)[C@H](Cc2ccccc2)N(C)C(=O)[C@H](C)NC(=O)c2ccccc2NC(=O)[C@H](Cc2ccc(O)cc2)N(C)C1=O returned A549 tox inconclusive, Nrf2 activator 4.0%, TGFb inhibitor -9.2%, HepG2 tox -18.6% and Nrf2 block 23.1µM*.
For Cc1c(Cc2ccccc2)c(=O)n2c([nH]c3ccccc32)c1C#N the results were A549 tox -20.7%, Nrf2 activator -0.3%, TGFb inhibitor inconclusive, HepG2 tox -39.3% and Nrf2 block 14.6µM*.
Screening CC(C)(C)C(=O)NC(=S)NNC(=O)C(c1ccccc1)c1ccccc1 returned A549 tox -25.7%, Nrf2 activator -1.2%, TGFb inhibitor -22.7%, HepG2 tox -34.5% and Nrf2 block 20.6µM*.
For CC(=O)N1c2ccc(S(=O)(=O)NCC3CCC(C(=O)Nc4ccc(C)c(C)c4)CC3)cc2CC1C (centres undefined) the results were A549 tox -11.9%, Nrf2 activator 4.7%, TGFb inhibitor -2.0%, HepG2 tox -6.0% and Nrf2 block 20.6µM*.
COc1cc(O)c(NC(C)=O)c2nonc12 was read as A549 tox -10.8%, Nrf2 activator -0.7%, TGFb inhibitor 22.3%, HepG2 tox -5.2% and Nrf2 block -4.8%.
For COc1ccc([C@H]2CC(=O)C=C(c3ccccc3)C2)cc1OC the results were A549 tox 4.7%, Nrf2 activator 4.2%, TGFb inhibitor -12.1%, HepG2 tox -20.8% and Nrf2 block 1.9%.
For CC1CCCCC1NC(=O)c1cc2c(=O)n3ccccc3nc2n1C (centres undefined) the results were A549 tox 0.9%, Nrf2 activator 2.9%, TGFb inhibitor 0.2%, HepG2 tox -14.9% and Nrf2 block inconclusive.
`COc1cccc(-c2cnc3c(NC=O)cc(-c4cc(C)c(O)c(C)c4)cn23)c1` gave Nrf2 activator 5.1%, TGFb inhibitor 16.3% and HepG2 tox -19.5%.
For Nc1c(N2CCCC2)cc(Cl)c2nonc12 the results were A549 tox inconclusive, Nrf2 activator 0.8%, TGFb inhibitor 10µM*, HepG2 tox -96.5% and Nrf2 block 16.4µM*.
CCC1NC(=O)c2cc3ccccc3cc2-n2c1nc1ccc(OC)cc1c2=O (centres undefined) was read as Nrf2 activator -0.1%, TGFb inhibitor -13.9% and HepG2 tox -13.3%.
CCC(=O)OCCNc1cc(Sc2nccn2C)c2nonc2c1[N+](=O)[O-] was read as A549 tox inconclusive, Nrf2 activator 2.6%[9.22 µM], TGFb inhibitor 11.2µM*, HepG2 tox -124.4% and Nrf2 block -1.2%.
For CCN(CC)C(=O)C1CCCN(C(=O)c2cc(COc3ccc4ncccc4c3)on2)C1 (centres undefined) the results were A549 tox 1.0%, Nrf2 activator 1.7%, TGFb inhibitor -10.5%, HepG2 tox -4.7% and Nrf2 block inconclusive.
COc1ccc(CCC(C)NCc2ccc(Cl)c(Cl)c2)cc1 (centres undefined) was read as A549 tox -11.9%, Nrf2 activator 3.7%, TGFb inhibitor 12.6µM*, HepG2 tox 8.91µM* and Nrf2 block -0.3%.
Screening Cc1noc(C)c1S(=O)(=O)N(CC(=O)Nc1ccc(C(F)(F)F)cc1)c1ccc(C(C)C)cc1 returned A549 tox -13.3%, Nrf2 activator 4.2%, TGFb inhibitor inconclusive, HepG2 tox -54.5% and Nrf2 block 16.4µM*.
`Cc1c(C(=O)N/N=C/c2cccnc2)sc(N)c1C#N` gave A549 tox -3.3%, Nrf2 activator inconclusive, TGFb inhibitor 10µM*, HepG2 tox 6.31µM* and Nrf2 block inconclusive.
c1csc(C2=Nn3c(nnc3-c3ccncc3)SC2)c1 was read as A549 tox -4.0%, Nrf2 activator 3.0%, TGFb inhibitor inconclusive, HepG2 tox -39.4% and Nrf2 block 16.4µM*.
`O=[N+]([O-])c1cccnc1S(=O)(=O)c1ccccc1` gave A549 tox 1.1%, Nrf2 activator -3.2%, TGFb inhibitor 11.2µM*, HepG2 tox 3.55µM* and Nrf2 block -5.0%.
Oc1ccc(Nc2nc3ccccc3nc2Nc2ccc(O)cc2)cc1 was read as A549 tox -9.3%, Nrf2 activator inconclusive, TGFb inhibitor 11.2µM*, HepG2 tox -50.3% and Nrf2 block -20.9%.
